According to PubChem BioAssay AID2315 (National Center for Advancing Translational Sciences (NCATS), 2010):
Among all 290,000 compounds or so, about 27,000 (9.3%) were called active. The sample holds actives, similar compounds and a random draw of the others, so the mix is not that of the screen. Unmarked numbers belong to inactive results. Rule as the data show it: active = inhibition mostly above about 28% (no sharp cut-off); inactive = mostly below about 43%.

Experiment: A qHTS for Small Molecule Inhibitors of Shiga Toxin; also: 0% is about no effect
Settings: Vero cells, Shiga toxin protein synthesis inhibition reporter; at 38.7 µM, active compounds read high

Compound	inhibition
CC1C/C(=N/NC(=O)c2cccs2)CC(C)(C)C1 (centres undefined)	84.1% (active)
Cc1ccc2c(c1)N(CC(=O)N1CCOCC1)C(=O)CO2	-3.54%
CCc1ccc(NC(=O)CS(=O)CC(=O)N2CCN(c3ccccc3F)CC2)cc1 (centres undefined)	9.39%
O=C(Cc1ccc(F)cc1)NC1CCCC1	-4.53%
CCCCOC(=O)Nc1nccs1	7.37% (active)
O=C(C(=O)N1CCc2ccccc2C1)c1c[nH]c2ccccc12	25.1%
COc1ccccc1-c1nnc(SCC(=O)N2CC(C)CC(C)C2)o1 (centres undefined)	-7.49%
CCCOc1ccc(Cc2c(O)nc(N)[nH]c2=O)cc1C	1.67%
CSc1ccccc1OCc1cc(C(=O)N2C[C@H]3CC[C@H]2C3)no1	108% (active)
Cc1nc2ccc(NC(=S)N3CCC(C)CC3)cc2nc1C	33.9% (active)
O=C(CN1C(=O)CSC1=O)N1CCCC(Nc2ccc(F)cc2)C1 (centres undefined)	0.485%
O=C(c1ccc(Br)o1)N1CCN(CCOc2ccccc2)CC1	-4.41%
O=C(N/N=C/c1c(Cl)[nH]c2ccccc12)c1sc2ccccc2c1Cl	-0.233%
COc1ccc(CCNC(=O)c2ccccc2-c2ccccc2C(=O)O)cc1OC	-1.45%
Cc1ccc(N2C(=O)C3CC3C2=O)cc1 (centres undefined)	25.6%
O=C(O)C1CC=CCC1C(=O)Nc1ccccc1C(=O)N1CCN(c2ccccc2)CC1 (centres undefined)	-42.2%
O=c1[nH]c(SCc2ccccc2)nnc1-c1ccccc1	36.4% (active)
CC(=O)N1c2ccc(S(=O)(=O)N3CCC(C(=O)N4CCN(c5ccccc5)CC4)CC3)cc2CC1C (centres undefined)	-2.12%
CSc1ccc(CNC(=O)c2ccc(NC(=O)C3=CSCCO3)cc2)cc1	16.6%
C=C1/C(=C\C=C2\CCCC3(C)C2CCC3C(C)/C=C/C(O)C2CC2)CC(O)CC1O (centres undefined)	-5.18%

Compound	inhibition
Cc1cccc(NS(=O)(=O)c2cc(Cl)ccc2Cl)n1	2.75%
C/C(=N\NC(=O)c1cccc([N+](=O)[O-])c1)c1cccnc1	11.6%
Brc1ccc(-c2nnc(-c3ccccc3)o2)o1	71.5% (active)
COc1ccc2ccccc2c1/C=N/NC(=O)c1cc(C)[nH]n1	7.72%
Cc1cc2cc(CNC(=O)c3ccc(S(=O)(=O)N4CCOCC4)cc3)ccc2[nH]1	-6.18%
Cc1cc(Cl)ccc1C(=O)C1CCCN(C(=O)c2nonc2C)C1 (centres undefined)	-11%
COc1ccc(N(C)C(=O)CCS(=O)(=O)c2cccc3nsnc23)cc1	-7.02%
COc1ccc(-c2cc(=O)c3c(O)cc(O[C@@H]4O[C@H](CO[C@@H]5O[C@@H](C)[C@H](O)[C@@H](O)[C@H]5O)[C@@H](O)[C@H](O)[C@H]4O)cc3o2)cc1O	-12.1%
O=C(Nc1ccccc1-c1ccccc1)c1cccs1	-12.5%
COc1ccc(CN(C)C(=O)CC(c2ccccc2)c2ccccc2)cc1	6.72%
COc1ccc(C(=O)CC2C(=O)N(C)C(=O)N(C)C2=O)cc1	13.8%
Cc1nc(N2CCOCC2)c2c(C)c(C(=O)Nc3ccc(C(F)(F)F)cc3)sc2n1	-15.2%
S=C(Nc1cccc(Cl)c1)Nc1ccc2c(c1)OCCO2	61.2% (active)
COc1ccc(-n2nnnc2SCC(=O)Nc2ccccc2)cc1	-15.5%
COc1cc(/C=N/n2c(C)n[nH]c2=S)ccc1OCc1ccccc1	-16.6% (active)
CC(CCc1ccccc1)NC(=O)COC(=O)c1ccc(F)cc1 (centres undefined)	-4.73%
CC(=O)NC(CC(=O)Nc1nc(-c2ccccc2)c(C(C)=O)s1)c1ccccc1 (centres undefined)	-5.9%
O=C(CN1CCN(c2ccccc2)CC1)Nc1ccc(F)cc1	2.65%
O=C(Nc1nc2c(F)cc(F)cc2s1)C1COc2ccccc2O1 (centres undefined)	71.8% (active)
COc1ccc(Cl)cc1CSc1ncn[nH]1	4.03%

Compound	inhibition
Cc1cc(C)c(C#N)c(SCc2ccc3c(c2)OCO3)n1	26.6%
COc1ccc(N(Cc2ccccc2)S(=O)(=O)c2cccc(C(=O)O)c2)cc1	-12.2%
CC(C)(C)c1ccc(C(=O)N2CCN(CCNC(=O)C(=O)Nc3ccc(F)cc3)CC2)cc1	-6.99%
CNC(=O)n1ccc(C(=O)N2CCCCC2)n1	-5.37%
Cc1ccc2c(c1)NCC(C(=O)NC1CCC(C)CC1)O2 (centres undefined)	64.8% (active)
Cc1cc(=O)[nH]c2nnnn12	-3.63%
Cn1ncc(Br)c1C(=O)NC1CCCC1	-7.94%
O=C(NCC1CCCO1)/C(=C/c1ccc(Cl)cc1)NC(=O)c1ccccc1 (centres undefined)	-1.77%
COc1ccc(-n2nc(C(=O)NCC(=O)N3CCCCCC3)c3ccccc3c2=O)cc1Cl	-9.59%
CCOC(=O)c1cnc(Nc2nc3ccccc3o2)nc1CSC(=S)N1CCCCC1	36.8%
COc1cc(-c2n[nH]c(=S)n2Cc2ccccc2)cc(OC)c1OC	-7.08%
COc1cccc(C(=O)Nc2nnc(S(=O)(=O)N3CCOCC3)s2)c1	7.84%
COc1ccc(CCN(C)C(=O)C23CC4CC(CC(Cl)(C4)C2)C3)cc1OC	-8.99%
CCOc1ccccc1C1CC(c2cccc(NS(C)(=O)=O)c2)=NN1C(=O)c1ccccc1 (centres undefined)	3.98%
Cc1c(S(=O)(=O)N2CC(C)CC(C)C2)c(=O)n(C)c(=O)n1C (centres undefined)	-33.2%
Cc1ccc(-c2cc(C(=O)N3CCC4(CC3)OCCO4)no2)cc1	58.1% (active)
O=C(Cc1c(Cl)cccc1Cl)NC1CC1	-3.23%
Cc1cc(SCc2c(F)cccc2Cl)nc(=O)[nH]1	5.47%
COc1ccc(C(=O)NCC(=O)N/N=C/c2cccnc2)cc1	-9.22%
